# Assay results taken from PubChem BioAssay (NCATS).
# Values joined by “and” are separate entries in the source; they are usually repeats but may differ in a detail not shown here. Equal values may be shown once. Inconclusive results are not listed. Where a call stands in place of a potency, no number is given. A number with no mark means an inactive call. Active and inactive are the calls of the source. Calls follow the shape of the dose curve; as a rule, active = well fitted inhibition curve with a large enough effect; inconclusive = small, poorly fitted or top-dose-only effect; inactive = flat fitted curve, though single readings scatter. Where a SMILES comes first, the peptide text is derived from it. [ ]: non-standard residue; d: D form. ξ: configuration not given here. ξPhe(βξ-Me) = CC(c1ccccc1)C(N)C(=O)O; GABA = NCCCC(=O)O
# What was measured:
# [1] = target: Calcium and integrin-binding protein 1 (Homo sapiens) (UniProt Q99828); assay: Primary qHTS for Identification of Calcium Integrin Binding Protein 1 (CIB1) Competitor (AID 1508620);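 also: GST tagged CIB1 binding a fluorescein labelled alphaIIb integrin peptide tracer; top concentration of the series differs between compounds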
# Calcium and integrin-binding protein 1 (Homo sapiens), sequence (Q99828 whole entry, looked up): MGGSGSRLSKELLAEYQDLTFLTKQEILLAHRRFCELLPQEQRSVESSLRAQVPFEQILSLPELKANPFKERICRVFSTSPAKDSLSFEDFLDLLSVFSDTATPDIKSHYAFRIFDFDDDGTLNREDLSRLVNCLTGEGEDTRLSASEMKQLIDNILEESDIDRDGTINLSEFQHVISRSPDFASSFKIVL
# Procedure, shortened: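 Fluorescence polarization competition: GST-tagged CIB1 (1 uM final) preincubated with compound 15 min at room temperature, then FITC-labelled alphaIIb peptide (100 nM final) added. After 15 min at room temperature, polarization read at Ex 480/Em 540.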
# [2] = Primary qHTS for inhibitors of nuclear receptor binding SET domain protein 2 (NSD2) in an isogenic RCH-ACV NSD2 p.E1099K mutant (9B) (AID 1645876); also: nearly all actives have a fitted effect of over 70% in size; also: potency is read from the fitted curve at half-maximal effect
compound,measurement,setting,value
C[S+](CC[C@H](N)C(=O)[O-])C[C@H]1O[C@@H](n2cnc3c(N)ncnc32)[C@H](O)[C@@H]1O (stereo not given in full),Potency,[1],inactive
same,Potency,[2],inactive
FC(F)(F)c1ccc(Nc2nc(-c3c(C(F)(F)F)nc4ccccn34)cs2)cc1,Potency,[1],inactive
same,Potency,[2],417 nM (active)
CC(=O)c1ccc(O[C@@H]2O[C@H](CO)[C@@H](O)[C@H](O)[C@H]2O)cc1,Potency,[1],inactive
same,Potency,[2],inactive
CC1OC(OC2C(CO)OC(OCC3OC(OC(=O)C45CCC(C)(C)CC4C4=CCC6C7(C)CCC(OC8OC(CO)C(O)C(OC9OC(CO)C(O)C(O)C9O)C8O)C(C)(C)C7CCC6(C)C4(C)CC5)C(O)C(O)C3O)C(O)C2O)C(O)C(O)C1OC1OC(CO)C(O)C(O)C1O (stereo not given),"activity change, negative = inhibition",[1],-4.16% [at 12.4 µM]
same,"activity change, negative = viability loss",[2],-0.174% [at 9.23 µM]
C=C(CCC1=C(C)[C@H]2[C@H](CC3[C@@H]4CC=C5C[C@@H](O)C[C@@H](O)[C@]5(C)C4[C@H](O)C[C@@]32C)O1)CO[C@@H]1O[C@H](CO)[C@@H](O)[C@H](O)[C@H]1O (stereo not given in full),Potency,[1],inactive
same,Potency,[2],483 nM (active)
CC1NC(=O)CCCNC(=O)C(Cc2c[nH]c3ccccc23)NC(=O)C(C)NC(=O)C(C(C)C)NC(=O)C(C(C)c2ccccc2)NC(=O)C(C(C)C)NC1=O (stereo not drawn) (cyclo([GABA]AV[ξPhe(βξ-Me)]VAW); configuration not given here),Potency,[1],inactive
same,Potency,[2],inactive
CC1OC(OC2C(C)OC(OC3C(O)C(CO)OC(O[C@H]4CC[C@@]5(C)C(CC[C@]6(C)C5CC=C5C7[C@@H](C)[C@H](C)CC[C@]7(C(=O)O)CC[C@]56C(=O)O)C4(C)C)C3O)C(O)C2O)C(O)C(O)C1O (stereo not given in full),Potency,[1],inactive
same,"activity change, negative = viability loss",[2],-0.763% [at 9.23 µM]
CC1(C)CC[C@]2(CO[C@@H]3O[C@H](CO)[C@@H](O)[C@H](O)[C@H]3O)[C@@H](O)C[C@]3(C)C(=CCC4[C@@]5(C)CC[C@H](O[C@@H]6O[C@H](CO[C@@H]7O[C@H](CO[C@@H]8OC[C@@H](O)[C@H](O)[C@H]8O)[C@@H](O)[C@H](O)[C@H]7O)[C@@H](O)[C@H](O)[C@H]6O)C(C)(C)C5CC[C@]43C)[C@@H]2C1 (stereo not given in full),Potency,[1],inactive
same,"activity change, negative = viability loss",[2],-11.3% [at 9.23 µM]
CC(C)c1c2cc(-c3ccnc(NC4CCC(NC5CCOCC5)CC4)n3)ccc2nn1C (stereo not given),Potency,[1],inactive
same,Potency,[2],163 nM (active) and 148 nM (active)
Nc1nc2c(ncn2[C@@H]2O[C@@H]3COP(=O)(O)O[C@H]3[C@H]2O)c(=O)[nH]1,Potency,[1],inactive
same,Potency,[2],inactive
C[C@@H]1CC[C@]2(C(=O)O[C@@H]3O[C@H](CO)[C@@H](O)[C@H](O)[C@H]3O)CC[C@]3(C)C(=CCC4[C@@]5(C)C[C@@H](O)[C@H](O)[C@](C)(C(=O)O)C5CC[C@]43C)[C@@H]2[C@]1(C)O (stereo not given in full),Potency,[1],inactive
same,Potency,[2],inactive
COc1cc(O)c2c(c1)C1=CC(O)C(O)CC1(C)OC2=O (stereo not given),Potency,[1],inactive
same,Potency,[2],inactive
COc1c2ccoc2cc2oc(CO[C@@H]3O[C@H](CO)[C@@H](O)[C@H](O)[C@H]3O)cc(=O)c12,Potency,[1],inactive
same,Potency,[2],inactive
C=C1C(O)CC2C(C(=O)O)=COC(O[C@@H]3O[C@H](COC(=O)/C=C/c4ccc(O)cc4)[C@@H](O)[C@H](O)[C@H]3O)C12 (stereo not given in full),Potency,[1],inactive
same,Potency,[2],inactive
CCC(O)C(C)C1CCC(C(C)C(=O)O)O1 (stereo not given),Potency,[1],inactive
same,Potency,[2],inactive
O=C(/C=C\n1cnc(-c2cc(C(F)(F)F)cc(C(F)(F)F)c2)n1)N1CC(F)(F)C1,Potency,[1],inactive
same,Potency,[2],934 nM (active)
Cc1cc(O)cc(O[C@@H]2O[C@H](CO)[C@@H](O)[C@H](O)[C@H]2O)c1,Potency,[1],inactive
same,Potency,[2],inactive
COC(=O)Cc1cc2c(c([N+](=O)[O-])c1)N(C(=O)CC[C@H](N)C(=O)O)CC2,Potency,[1],inactive
same,Potency,[2],inactive
COc1c/c(=C2\C=c3ccccc3=N2)[nH]/c1=C\c1[nH]c(C)cc1C,Potency,[1],inactive
same,Potency,[2],5780 nM (active)
CC(C)C(N)C(=O)OCCOCn1cnc2c(=O)[nH]c(N)nc21 (stereo not given),Potency,[1],inactive
same,Potency,[2],inactive
CC(=O)O[C@@H]1C[C@H](O)[C@@]23CO[C@H](O)[C@]1(C)C2C[C@@H](O)[C@]1(C)C3C(=O)[C@H](OC(C)=O)[C@@]2(C)[C@H](c3ccoc3)C[C@H]3O[C@]321 (stereo not given in full),Potency,[1],inactive
same,Potency,[2],34.2 nM (active)
C=CC[C@]12C[C@@H](OC)C(=O)C(OC)=C1O[C@@H](c1cc(OC)c3c(c1)OCO3)[C@@H]2C,Potency,[1],inactive
same,Potency,[2],inactive
C[C@H](Nc1ncnc2nc[nH]c12)c1cc2ccc(F)cc2nc1-c1ccccn1,Potency,[1],inactive
same,Potency,[2],833 nM (active)
CC12CCC(=O)C=C1C(O)CC1C2C(O)CC2(C)C1CC[C@]2(O)C(=O)CO (stereo not given in full),Potency,[1],inactive
same,outcome,[2],inactive [at 9.23 µM]
CO[C@H]1/C=C/[C@@](C)(O)/C=C/C(=O)O[C@H](C)[C@@H](C)CC/C=C/1C,Potency,[1],inactive
same,Potency,[2],14200 nM (active)
COc1ccc(-c2cnc3ccc(NCc4ccc(S(N)(=O)=O)cc4)nn23)cc1OC,Potency,[1],inactive
same,Potency,[2],9160 nM (active)
COc1c2c(c(C)c3c1C(=O)OC3)OC1(C)CC(O)C34OC(OC)(OC3(C)C)C(O)CC4(C)C1C2 (stereo not given),Potency,[1],inactive
same,Potency,[2],inactive
C/C(=C\C=C\C(C)C1CCC2(C)C3CCC4C(C)(C)C(=O)CCC45CC35CCC12C)C(=O)O (stereo not given),Potency,[1],inactive
same,Potency,[2],inactive
C[C@@H]1C[C@@H]([C@@H](O)C(C)(C)O)O[C@H]2C[C@@]3(C)C(=C12)C[C@H](O)[C@H]1[C@@]2(C)CCC(=O)C(C)(C)C2CC[C@@]13C (stereo not given in full),Potency,[1],inactive
same,Potency,[2],inactive
CCC(O)(C(=O)OCc1ccccc1NC(=O)CCC(=O)O)C(C)O (stereo not given),Potency,[1],inactive
same,Potency,[2],inactive
C[C@H](NC(c1cccc2[nH]c(=O)c(=O)[nH]c12)P(=O)(O)O)c1ccc(Br)cc1 (stereo not given in full),Potency,[1],inactive
same,Potency,[2],inactive
C=C(C)C1CCC2(C(=O)O[C@@H]3O[C@H](CO[C@@H]4O[C@H](CO)[C@@H](O)[C@H](O)[C@H]4O)[C@@H](O)[C@H](O[C@@H]4O[C@@H](C)[C@H](O)[C@@H](O)[C@H]4O)[C@H]3O)CCC3(C(=O)O)C(CCC4C5(C)CCC(O)C(C)(C)C5CCC43C)C12 (stereo not given in full),Potency,[1],inactive
same,outcome,[2],inactive [at 9.23 µM]
C/C=C/C1=CC2=C(CO1)C(=O)C(C)(O)C(OC(=O)c1c(C)cc(OC)cc1O)C2 (stereo not given),Potency,[1],inactive
same,Potency,[2],16000 nM (active)
CC1=CC(=O)CC2C1(O)CCC(C)C21CC(c2ccoc2)OC1=O (stereo not given),Potency,[1],inactive
same,Potency,[2],inactive
N[C@@]1(C(=O)O)CC[C@H]2[C@H](C(=O)O)[C@H]21,Potency,[1],inactive
same,Potency,[2],inactive
CC(C)C[C@H](CC(=O)NO)C(=O)N[C@@H](Cc1ccc2ccccc2c1)C(=O)N[C@@H](C)C(=O)NCCN,Potency,[1],inactive
same,Potency,[2],inactive
COc1ccc(-c2c(-c3cc(C(=O)O)ccn3)ncn2C)cc1,Potency,[1],inactive
same,Potency,[2],inactive
O=C(CC1C(=O)Nc2ccccc21)OC[C@H]1O[C@@H](OCCc2ccc(O)cc2)[C@H](O)[C@@H](O)[C@@H]1O (stereo not given in full),Potency,[1],inactive
same,Potency,[2],inactive
CC(=O)O[C@H]1C[C@@](O)(C(C)C)C2[C@@H](OC(=O)c3ccc(O)cc3)C[C@@]3(C)O[C@H]3C[C@]21C (stereo not given in full),Potency,[1],inactive
same,Potency,[2],inactive
CC1OC2OC(=O)C3(C)CC4=C(CO)C5=C(CC(=O)C4(C)C(C1=O)C23)C(C)(C)OC(=O)C5 (stereo not given),Potency,[1],inactive
same,Potency,[2],inactive
